Measurements published in PubChem BioAssay AID651660 (Broad Institute, 2012).
Values joined by “and” are separate entries in the source; they are usually repeats but may differ in a detail not shown here. Identical values can stand only once. The whole screen tested about 1,900 compounds, of which about 15 (0.8%) were called active. The full list was thinned out, with actives kept by preference. Unmarked numbers belong to inactive results.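 The calls were made as follows: active = every replicate shows at least 50% inhibition; inconclusive = mean inhibition at least 50% but some replicate below; inactive = the rest.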

The molecules below were run against DNA repair protein RAD52 homolog (Homo sapiens) (UniProt P43351) (assay: inhibition of RAD52-mediated strand annealing – biochemical, FRET, single point, primary screen (AID 651660;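 also: 0% = median of neutral control wells and 100% = median of positive control wells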)). Conditions: Recombinant RAD52 ssDNA annealing, FRET fluorescence, 30 min; at 18.7 µM; stronger effect = higher value.
Sequence of DNA repair protein RAD52 homolog (Homo sapiens) (P43351 whole entry, looked up): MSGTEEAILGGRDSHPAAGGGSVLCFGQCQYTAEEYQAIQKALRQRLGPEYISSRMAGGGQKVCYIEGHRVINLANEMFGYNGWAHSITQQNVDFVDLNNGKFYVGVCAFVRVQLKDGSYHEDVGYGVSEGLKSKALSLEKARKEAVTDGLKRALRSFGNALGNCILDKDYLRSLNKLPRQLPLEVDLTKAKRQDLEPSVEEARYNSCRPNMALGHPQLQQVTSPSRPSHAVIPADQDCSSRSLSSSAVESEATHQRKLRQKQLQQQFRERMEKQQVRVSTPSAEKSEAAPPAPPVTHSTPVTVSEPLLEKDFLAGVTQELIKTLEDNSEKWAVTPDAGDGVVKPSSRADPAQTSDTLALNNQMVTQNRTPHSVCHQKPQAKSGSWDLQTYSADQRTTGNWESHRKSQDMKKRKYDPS
Work on CCOC(=O)c1cnc2ccc(C(=O)OC)cc2c1Nc1ccc2c(c1)OCCO2 yielded an inhibition of 0.862%. CC(=O)N(CCC(Cc1ccccc1)c1ccco1)Cc1ccco1 (stereo not drawn) was tested, and the inhibition was -17.2%. For O=C(NCCCCCc1nc2ccccc2[nH]1)c1ccccc1Cl, the inhibition was -0.634%. COc1cc(C2NCCc3c2[nH]c2ccccc32)ccc1OC(C)C (stereo not drawn) gave an inhibition of 1.55%. In the case of CC1(C)CC(=O)C(C(=O)CCCCC(=O)C2C(=O)CC(C)(C)CC2=O)C(=O)C1, the inhibition was -11.5%. For Cn1c2ccccc2c2cc(/C=C(\NC(=O)c3ccccc3)C(=O)O)ccc21, the inhibition was -10.8%. Molecule CCN(Cc1ccncc1)Cc1nc(Cc2ccccc2Cl)no1 has an inhibition of -13.8%. COc1ccc(CCNc2ncnc3c2[nH]c2cc(OC)c(OC)cc23)cc1OC was tested, and the inhibition was 68.2% (active). For Nc1c2c(nc3ccccc13)CCCC2, the inhibition was 18.1%. COc1ccc(NC(=S)NCCc2c[nH]c3ccccc23)cc1 showed an inhibition of 7.25%. In the case of CN(C)c1ccc(C(CN)c2c[nH]c3ccccc23)cc1 (stereo not drawn), the inhibition was -2.21%. Work on COc1ccc(NC(=O)CC(c2ccccc2)c2ccco2)cc1 (stereo not drawn) yielded an inhibition of -8.33%. C#CCN1C(=O)C(O)(c2c(C)[nH]c3ccccc23)c2ccccc21 (stereo not drawn) was tested, and the inhibition was -11.1%. In the case of COc1ccc2[nH]c(=O)c3c(c2c1)OC(C)(C)C=C3, the inhibition was -5.72%. CC12CN3CC(C)(CN(C1)C3c1ccc(Br)cc1O)C2 (stereo not drawn) showed an inhibition of -9.4%. For COC(=O)c1cc(OC)c(OC)c(OC)c1[N+](=O)[O-], the inhibition was -11.8%. With CC(=O)c1cn(C)c(=O)[nH]c1=O the inhibition was -3.65%. Work on COc1ccc(C2C3=C(CC(C)(C)CC3=O)N(C)C3=C2C(=O)CC(C)(C)C3)cc1 yielded an inhibition of -13.9%. In the case of CCOC(=O)c1cnc2ccccc2c1NCCO, the inhibition was 10.9%. Molecule COc1ccc(CN(CCC(c2ccccc2)c2ccc(OC(C)C)cc2)C(=O)CCl)cc1OC (stereo not drawn) has an inhibition of 28.8%. With CSc1ccc2c(c1)N(CCC1CCCCN1C)c1ccccc1S2 (stereo not drawn) the inhibition was 61.6% (active). With O=c1oc2c(CN3CCN(CCO)CC3)c(O)ccc2cc1-c1ccccn1 the inhibition was -38.1%. With OCCN1CCN(CCCN2c3ccccc3Sc3ccc(C(F)(F)F)cc32)CC1 the inhibition was 65.2% (active). Nc1ncnc2c1ncn2C1OC(CO)C(O)C1O (stereo not drawn) showed an inhibition of -0.087%. For CCN(CC)CCNc1ccc(CO)c2sc3ccccc3c(=O)c12, the inhibition was 61.5% (active). With CCCCOc1cc(C(=O)NCCN(CC)CC)c2ccccc2n1 the inhibition was 8.91% and -1.38%. For CCOc1ccc(C(=O)Nc2ccc(N3CCN(C(C)=O)CC3)cc2)cc1[N+](=O)[O-], the inhibition was -3.31%. CN(Cc1ccccc1)CC(O)COc1ccc(CNCc2cccnc2)cc1 (stereo not drawn) was tested, and the inhibition was 25.5%. Work on CCC(=O)Oc1ccc(C(=O)Nc2ccc([N+](=O)[O-])cc2)cc1 yielded an inhibition of 3.79%. Molecule COc1ccc(-c2nc(C)c(C(C)=O)n2O)cc1OC has an inhibition of -4.44%. Molecule CSCC[C@H](NC(=O)NC1CCCC1)C(=O)O has an inhibition of -5.4%. With OCCN(Cc1nc(-c2ccc3c(c2)OCO3)no1)Cc1cccs1 the inhibition was 2.4%. O=C1Cc2ccccc2C(c2ccccc2)N1 (stereo not drawn) gave an inhibition of -8.11%. Work on O=C(CSCc1ccccc1)NCCCN1CCOCC1 yielded an inhibition of 7.56%. Work on CC(C)Oc1ccc(C(CC(=O)O)c2ccc(F)cc2)cc1 (stereo not drawn) yielded an inhibition of -7.3%. With O=C(CNC(=O)OCc1ccccc1)NC1CCCCCC1 the inhibition was 0.625%. In the case of CC/C(=C(\c1ccc(O)cc1)c1ccc(OCCN(C)C)cc1)c1ccccc1, the inhibition was 76% (active). For CCc1nc2ccccc2c(NC(=O)CN2CC(C)CC(C)C2)c1C (stereo not drawn), the inhibition was -5.82%. Molecule NCCOc1ccccc1OCCN has an inhibition of 2.09%. With CN(C)CCCN1c2ccccc2Sc2ccc(Cl)cc21 the inhibition was 68.5% (active). CC(C)COCC1CC2(CC(C)(c3csc(N)n3)OC2=O)C(=O)O1 (stereo not drawn) gave an inhibition of -11.3%. COC(=O)C1=CN(Cc2cccs2)C=C(C(=O)OC)C1c1cccc(Cl)c1 was tested, and the inhibition was 11.7%. Work on COc1ccc(C2NC(=O)c3ccccc3O2)c(OC)c1OC (stereo not drawn) yielded an inhibition of -1.29%. O=C(c1ccc(-c2ccccc2)c(F)c1)C1CCCN(C(=O)c2cncs2)C1 (stereo not drawn) gave an inhibition of -5.72%. CC1(C)CC(NCc2ccccc2)CCO1 (stereo not drawn) gave an inhibition of -6.22%. COC1(C)CC2C(CC1OC(=O)c1cc([N+](=O)[O-])cc([N+](=O)[O-])c1)C2(C)C (stereo not drawn) gave an inhibition of 2.54%. C(=C\c1ccc2ccccc2n1)/c1ccccc1 showed an inhibition of 3.46%. Molecule CNCCCN1c2ccccc2CCc2ccccc21 has an inhibition of -18.4%. NC(N)=N/N=C/c1cccc(Cl)c1Cl was tested, and the inhibition was 18.4%. In the case of COc1ccc(C(CC(=O)N2CCOCC2)C(C)C)cc1 (stereo not drawn), the inhibition was 4.92%. With O=C(N/C(=C/C=C\c1ccccc1)C(=O)N1CCOCC1)c1ccc(Br)cc1 the inhibition was 8.04%. COc1ccc2[nH]c(CN3CCN(CC(C)C)C(CCO)C3)c(C)c2c1 (stereo not drawn) was tested, and the inhibition was -14.8%. CN1C(=O)NC(c2ccc(O)cc2)C2=C1CN(c1cccc3ccccc13)C2=O (stereo not drawn) showed an inhibition of -2.34%. Cc1ccc(C2CC(=O)C(C=NCCN3CCN(C(=S)Nc4ccccc4)CC3)=C(O)C2)cc1 (stereo not drawn) gave an inhibition of 4.06%. COc1ccc(CNC(=O)C2CCN(C(=O)[C@@H](CC(C)C)NC(=O)OC(C)(C)C)CC2)cc1 gave an inhibition of 2.06%. For C1CCC(C(CC2CCCCN2)C2CCCCC2)CC1 (stereo not drawn), the inhibition was 62.5% (active). COc1cccc(/C=C/C(=O)c2c(O)cc(C)oc2=O)c1O showed an inhibition of -38.5%. Work on Cc1oc2c(CN3CCCC3)c(O)ccc2c(=O)c1-c1ccc(Cl)cc1 yielded an inhibition of 2.93%. With Cc1ccc2c(c1)C1(C(=O)N2)N2CCCC2C(C(=O)c2ccc3ccccc3c2)C12C(=O)Nc1ccccc12 (stereo not drawn) the inhibition was 8.82%. For CC(=O)N(CCC1(C(C)C)CCOC(C)(C)C1)Cc1ccco1 (stereo not drawn), the inhibition was -19%. COC(=O)c1sccc1NC(=O)Nc1ccccc1F was tested, and the inhibition was -4.3%. CC(C)CC(NC(=O)c1cccc(Cl)c1)C(=O)O (stereo not drawn) was tested, and the inhibition was -8.58%. Molecule CN1C(=O)C(O)(CC(=O)/C=C/C=C/c2ccccc2)c2ccccc21 (stereo not drawn) has an inhibition of -13.6%. CC(OC(=O)c1cc(=O)[nH]c2ccccc12)C(=O)c1ccccc1 (stereo not drawn) was tested, and the inhibition was 1.44%. CC(=O)OCC#CCSc1nc2ccccc2n1C showed an inhibition of -0.59%. C[C@H](NC(=O)OC(C)(C)C)C(=O)NCC1CCC(C(=O)O)CC1 (stereo partly drawn) gave an inhibition of -0.108%. Cc1cccc(Nc2ccccc2C(=O)O)c1C was tested, and the inhibition was -13.3%. O=C(NCCc1ccccc1)C1CCN(C2CCN(Cc3ccco3)CC2)CC1 gave an inhibition of -15.9%. Cc1nc(-c2coc3c(CN(C)C)c(O)ccc3c2=O)cs1 gave an inhibition of 5.53%. CC(=O)NCCCC(=O)NC(CCC(=O)OCc1ccccc1)C(=O)OCc1ccccc1 (stereo not drawn) was tested, and the inhibition was -10.8%. In the case of O=[N+]([O-])c1ccc2cn[nH]c2c1, the inhibition was -3.19%. Molecule Cc1ccc2[nH]c(=O)c(Cc3ccccc3)c(O)c2c1 has an inhibition of -9.59%. Molecule CN(C)CCCN1c2ccccc2CCc2ccc(Cl)cc21 has an inhibition of 16%. Cc1ccc(C2CC(=O)C(C=NCCN3CCN(CC(=O)Nc4cc(C)cc(C)c4)CC3)=C(O)C2)cc1 (stereo not drawn) showed an inhibition of -3.07%. With Nc1cccc2nc3ccccc3cc12 the inhibition was 99.5% (active). With CCn1c(N2CCN(CC(=O)c3c(C)n(C)c4ccc(OC)cc34)CC2)nc2c1c(=O)[nH]c(=O)n2C the inhibition was -1.17%. COc1cccc(N2C(=O)CC(c3c[nH]c4ccccc34)C2=O)c1 (stereo not drawn) was tested, and the inhibition was -22.5%. With CC(C)c1ccc(NC(=O)CNS(=O)(=O)c2ccc(F)cc2)cc1 the inhibition was 3.93%. COc1cc(COc2ccc3c(C)c(Cc4ccccc4)c(=O)oc3c2)cc(OC)c1OC was tested, and the inhibition was -0.647%. For COc1ccc(-c2noc(-c3ccccc3-c3ccccc3)n2)cc1, the inhibition was 2.09%. For OCCN(CCO)c1ccc2ccccc2c1, the inhibition was -0.71%. Clc1ccc(CCNc2ncnc3nc[nH]c23)cc1 was tested, and the inhibition was 1.95%. O=C(COc1ccccc1)Nc1ccc2c(c1)C(=O)N(CC1CCCO1)C2=O (stereo not drawn) gave an inhibition of -9.17%. In the case of CC(=O)C1=C(O)C(=O)N(Cc2cccnc2)C1c1ccc(C(C)C)cc1 (stereo not drawn), the inhibition was 0.222%. With O=C(CCCn1c(=O)oc2ccccc21)N1CCN(c2ccc(F)cc2)CC1 the inhibition was -3.01%. For COc1cccc(-n2cc(CNCc3c(C(=O)N(C)C)nc4ccc(Cl)cn34)cn2)c1, the inhibition was -5.77%. O=c1c(-c2ccc3c(c2)OCCO3)coc2cc(OC3OC(CO)C(O)C(O)C3O)ccc12 (stereo not drawn) gave an inhibition of 2.13%. For Cc1nc(NCc2ccco2)c(C#N)c2c1COC(C)(C)C2, the inhibition was -36.8%. For COc1ccc(N2C(=O)[C@@H]3Cc4ccccc4CN3C2=O)cc1, the inhibition was -7.83%. COc1ccc(Br)cc1C(=O)Nc1ccc(C(=O)O)cc1 gave an inhibition of -5.54%. In the case of Cc1c(NC(=O)c2cccs2)cccc1[N+](=O)[O-], the inhibition was 0.122%. CCOC(=O)c1ccc2[nH]c(C)c(CCC(C)=O)c(=O)c2c1 was tested, and the inhibition was 0.469%. In the case of CCOc1ccccc1Oc1coc2cc(OCC(=O)O)ccc2c1=O, the inhibition was -12.3%. Molecule CN(C)CCOC(c1ccccc1)c1ccccc1 (tested in a mixture with another compound) has an inhibition of 0.693%. In the case of CCOc1ccc2oc(-c3ccccc3)c(C(=O)O)c2c1, the inhibition was -1.63%. In the case of CC(=O)N(CCC(Cc1ccccc1)c1ccc2c(c1)OCO2)Cc1ccc(Cl)cc1 (stereo not drawn), the inhibition was 16.3%. For N/C(=N\OC(=O)/C=C/c1ccccc1)c1ccc(Br)cc1, the inhibition was -5.01%. In the case of O=C1c2cccc3cccc(c23)C(=O)N1c1ccccn1, the inhibition was -4.1%. COc1cc2cc(C(=O)O)n(C)c2c(OC)c1OC was tested, and the inhibition was -3.98%. COc1cc(/C=C/C(=O)N2CCCC2)cc(OC)c1OC was tested, and the inhibition was -3.32%. In the case of CN1CC2CCCC3(C1)C(=O)NC1(CCCCC1)N=C23 (stereo not drawn), the inhibition was -2.27%. With COc1cccc2c(O)cc(=O)n(C)c12 the inhibition was 6.83%. For CN(C)C(=O)CCCCCCCCC(=O)N(C)C, the inhibition was -13.3%. With COc1ccccc1OS(=O)(=O)c1ccc(NC(C)=O)cc1 the inhibition was 3.22%. In the case of COCCNC(=O)CSc1ccc(Cl)cc1, the inhibition was -17.2%. Work on Cc1oc2cc(O)cc(O)c2c(=O)c1-c1ccc2c(c1)OCCCO2 yielded an inhibition of 3.6%. Work on CCc1cccc(OC2OC(CO)C(O)C(O)C2NC(C)=O)c1 (stereo not drawn) yielded an inhibition of -3.23%. In the case of CN1CCN(CCCN2c3ccccc3Sc3ccc(C(F)(F)F)cc32)CC1, the inhibition was 67.4% (active). O=C(O)c1ccccc1Nc1cccc(C(F)(F)F)c1 was tested, and the inhibition was -6.2%. With COC(=O)c1ccc(=O)n(Cc2ccco2)c1 the inhibition was -5.57%. For Cc1cnc(C(=O)N2CCCC(C(=O)c3ccc(Cl)cc3C)C2)cn1 (stereo not drawn), the inhibition was 3.18%. For COc1c2ccoc2nc2c(OC)cccc12, the inhibition was 10.6%. In the case of CCOc1ccc(C(=O)NCC2(c3ccccc3)CCOCC2)cc1, the inhibition was -5.73%.
